# aSyn 5UTR act = Activators via SNCA 5'UTR binding, MLPCN; alpha-synuclein 5'UTR reporter, activators screen; activity score, % (tested at 7.5 µM), hits read low; 7.1% of 300,000 active; AID 1814; in the data active = activity score below about -60%
# Numbers stand for hits; 0 = inactive. Not all results are given here.
SMILES,aSyn 5UTR act
Cc1nn(-c2ccccc2)c(N)c1N=Nc1ccc(Cl)cc1,-175.5
O=C(CSC(=S)N1CCSCC1)c1ccc(Cl)cc1,-152
CC(=O)Nc1ccc(S(=O)(=O)N/N=C/c2ccc(C)s2)cc1,-136.6
Cc1ccc(NC(=O)Cn2nnc(-c3ccccc3NC(=O)c3cccs3)n2)cc1,0
O=C(Nc1cccc(Cl)c1)c1csc(-c2ccccc2)n1,-121.0
Cc1ccc(/C=N/Nc2ncc(Cl)cc2Cl)s1,-148
O=C(NCCc1ccccn1)c1ccc2nc(Cc3ccccc3F)oc2c1,-111
Cc1cc(NC(=O)COc2cccc(C)c2C)no1,-66.1
O=C(Cc1nc(=O)c2ccccc2s1)Nc1ccccc1,-105.1
CCCC(C)NC(=O)c1ccc(-c2ccccc2)cc1 (stereo not drawn),-109
Cc1ccc(C2=[N+]([O-])C3(CCCCC3=O)N(O)C2(C)C)cc1 (stereo not drawn),0
O=C(Nc1ccc2cn[nH]c2c1)c1ccccc1F,-224
O=C(Nc1ccc2ccccc2c1)c1cccc([N+](=O)[O-])c1,-113
Cc1[nH]n(-c2ccccc2)c(=O)c1C=NCc1ccco1,-114
O=C(Nc1nnc(C2CCCCC2)s1)c1ccco1,-178
O=c1c2ccccc2cnn1-c1nc2ccccc2[nH]1,0
COc1ccc(NC(=O)c2cccc(OC(F)F)c2)cc1Cl,-196.7
CC(C)(O)C(=O)N=Nc1c(O)[nH]c2ccccc12,-96
COc1ccc2oc(C(=O)OCC(=O)/C(C#N)=C(\C)N)c(C)c2c1,-81
C/C(=N\NC(=O)C1=NNC(=O)C1C)c1cccs1 (stereo not drawn),-80.6
COC(=O)C1=C(C)N(Cc2ccccc2)C(=NCc2cccc(C(F)(F)F)c2)N[C@H]1c1cccc(F)c1,0
C/C(=N/NC(=O)c1ccoc1C)c1ccc(N2CCOCC2)cc1,-131
Cc1ccc(C)c(S(=O)(=O)N2CCN(Cc3ccc(O)c4ncccc34)CC2)c1,0
COc1ccc(CC(=O)Nc2ccc(-c3cn4ccccc4n3)cc2)cc1OC,-86
O=C(/C=C/c1ccc(Cl)c(Cl)c1)NC1=NCCS1,-103.6
SMILES,aSyn 5UTR act
CCC(=O)CCC(=O)c1ccc2ccccc2c1,-92
O=C(N/N=C/c1ccc2c(c1)OCO2)C1CC1,-66.7
O=C(/C=C/c1ccccc1F)c1ccoc1,-68
Cc1cccc(CS(=O)(=O)c2ncc(Cl)c(C(=O)NCc3ccccc3)n2)c1,0
O=C(/C=C/c1ccc[nH]1)c1ccccc1,-64
Cc1cccc(NC(=O)c2cc3c(s2)-c2c(C)cccc2OC3)n1,-144
CC(=Nc1ccccc1O)c1sc2ccccc2c1O,-93
COc1ccccc1-c1coc2cc(O)cc(O)c2c1=O,-71.1
c1ccc(Cn2c(-c3ccco3)nc3nc4ccccc4nc32)cc1,-215.4
O=C(N/N=C/C=C\c1ccco1)c1cccs1,-152
O=C(Nc1ccccc1)c1csc(-c2ccccc2)n1,-170.2
Cc1ccc(SCC(=O)Nc2ccc(N3CCN(C)CC3)c(F)c2)cc1,-82
O=C(Nc1ccccc1)Nc1csc2ccccc12,-165
O=[N+]([O-])c1cccc(/C=N/N2CCN(Cc3ccccc3)CC2)c1,-114.6
S=C(Nc1ccccc1)N1CCCCCCC1,-88
C=CCOC(=O)C1=C(C)NC(SCC)=C(C#N)C1c1ccc(Cl)cc1 (stereo not drawn),0
O=Cc1cc(-c2ccccc2)[nH]c1-c1ccccc1,-64
Cc1cc(C(=O)Nc2sc3c(c2C#N)CCCC3)no1,-81
CCOC(=O)c1ccc(NC(=O)C23CCC(C)(C(=O)O2)C3(C)C)cc1 (stereo not drawn),-106
N/C(=N\OC(=O)c1ccccc1Cl)c1cccc([N+](=O)[O-])c1,-67
CC(C)(C)c1ccc(C(=O)O/N=C(\N)c2ccccn2)cc1,0
Oc1[nH]c2ccccc2c1N=Nc1ccccc1,-123
O=C1c2ccccc2C(=O)C1c1ccc(O)cc1,-87
O=C(Nc1ccccc1)Nc1ccc2snnc2c1,-147
COc1cc(/C=N/n2cnnc2)ccc1OCc1ccc(C)cc1,-99.7
SMILES,aSyn 5UTR act
COc1ccc(N=Nc2c(N)n[nH]c2N)cc1,-85
Clc1ccc(N/N=C/c2ccncc2)cc1Cl,-221
Cc1c(C(=O)NCCC2=CCCCC2)cccc1[N+](=O)[O-],-89.7
Cc1cc(=O)[nH]c(N=N/C(=N/Nc2ccc(O)cc2)c2ccccc2)n1,-100.2
O=c1[nH]c(COc2ccc(Br)cc2Cl)nc2ccccc12,-166.5
Clc1ccccc1OCCn1nnc2ccccc21,-169
COc1ccc(/C=C2\SC(=O)N(CCC(=O)Nc3ccccc3)C2=O)cc1OC,0
COc1cccc(-c2cc(=O)c3cc(NC(=O)c4ccc(N(C)C)cc4)ccc3[nH]2)c1,0
O=C(Nc1cc(Br)ccc1O)c1cc(-c2ccco2)on1,-134
O=C(Nc1ccc(F)cc1F)c1cc2nc3c(c(C(F)(F)F)n2n1)CCCC3,-79
